Data published in PubChem BioAssay AID1159580 (chemical genetic matrix, 2015).
Values joined by “and” are separate entries in the source; they are usually repeats but may differ in a detail not shown here. Equal values may be shown once. Among all 5,500 compounds or so, about 2,000 (36%) were called active. About 18% were inconclusive and are not listed. Rule as the data show it: active = normalized growth mostly below about 0.91 (no sharp cut-off); inconclusive = no clear call, values can overlap the other calls; inactive = mostly above about 0.92. The list shows a part of the results.

Test: chemical genetic growth profiling, strain panel (AID 1159580);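 also: tested at 20 µM; growth read once vehicle control cultures reached saturation at 30 °C; 1 = growth at the plate median or of vehicle wells; lower values mean less growth of the strain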
Conditions: S. cerevisiae deletion strains, growth OD

Measured: normalized growth

OC(CCN1CCCC1)(c1ccccc1)C1CCCCC1 (centres undefined)
inactive: locus YAL021C, strain ccr4, stronger effect = lower value 0.994 | locus YAL026C, strain drs2, stronger effect = lower value 1 | locus YAL030W, strain snc1, stronger effect = lower value 0.986 | locus YBL061C, strain skt5, stronger effect = lower value 0.989 | locus YBR009C, strain hhf1, stronger effect = lower value 1 | locus YBR021W, strain FUR4, stronger effect = lower value 0.947 | locus YBR023C, strain chs3, stronger effect = lower value 0.987 | locus YBR171W, strain sec66, stronger effect = lower value 0.965 | locus YBR229C, strain ROT2, stronger effect = lower value 0.988 | locus YBR231C, strain swc5, stronger effect = lower value 0.977 | locus YBR279W, strain paf1, stronger effect = lower value 1 | locus YCL011C, strain gbp2, stronger effect = lower value 0.998 | locus YCL016C, strain dcc1, stronger effect = lower value 1.01 | locus YCL029C, strain bik1, stronger effect = lower value 0.985 | locus YCL061C, strain MRC1, stronger effect = lower value 0.976 | locus YCL069W, strain vba3, stronger effect = lower value 0.98 | locus YCR088W, strain abp1, stronger effect = lower value 0.976 | locus YDL005C, strain med2, stronger effect = lower value 0.984 | locus YDL035C, strain GPR1, stronger effect = lower value 0.994 | locus YDL040C, strain nat1, stronger effect = lower value 0.989 | locus YDL074C, strain BRE1, stronger effect = lower value 1.01 | locus YDL101C, strain DUN1, stronger effect = lower value 0.995 | locus YDL134C, strain PPH21, stronger effect = lower value 0.99 | locus YDL185W, strain tfp1, stronger effect = lower value 0.979 | locus YDL192W, strain arf1, stronger effect = lower value 0.986 | locus YDR001C, strain nth1, stronger effect = lower value 0.991 | locus YDR069C, strain doa4, stronger effect = lower value 0.986 | locus YDR101C, strain arx1, stronger effect = lower value 0.982 | locus YDR137W, strain rgp1, stronger effect = lower value 1.05 | locus YDR150W, strain NUM1, stronger effect = lower value 1 | locus YDR159W, strain sac3, stronger effect = lower value 0.991 | locus YDR162C, strain NBP2, stronger effect = lower value 0.995 | locus YDR195W, strain ref2 0.942 | locus YDR297W, strain sur2, stronger effect = lower value 0.978 | locus YDR318W, strain mcm21, stronger effect = lower value 0.973 | locus YDR334W, strain swr1, stronger effect = lower value 0.983 | locus YDR335W, strain msn5, stronger effect = lower value 0.981 | locus YDR388W, stronger effect = lower value 0.976 | locus YDR392W, strain spt3, stronger effect = lower value 1 | locus YDR502C, strain sam2, stronger effect = lower value 1 | locus YEL003W, strain gim4, stronger effect = lower value 0.975 | locus YEL037C, strain rad23, stronger effect = lower value 0.982 | locus YEL061C, strain CIN8 (second series), stronger effect = lower value 0.986 | locus YEL061C, strain CIN8, stronger effect = lower value 0.998 | locus YER015W, strain faa2, stronger effect = lower value 0.989 | locus YER016W, strain bim1, stronger effect = lower value 0.998 | locus YER110C, stronger effect = lower value 0.975 | locus YER111C, strain swi4, stronger effect = lower value 1 | locus YER155C, strain BEM2 (second series), stronger effect = lower value 0.946 | locus YER155C, strain BEM2, stronger effect = lower value 0.99 | locus YER167W, strain BCK2, stronger effect = lower value 0.992 | locus YFR010W, strain ubp6, stronger effect = lower value 0.976 | locus YGL078C, strain dbp3, stronger effect = lower value 0.985 | locus YGL086W, strain mad1, stronger effect = lower value 0.994 | locus YGL167C, strain pmr1, stronger effect = lower value 0.985 | locus YGL173C, strain kem1, stronger effect = lower value 0.972 | locus YGL227W, strain vid30, stronger effect = lower value 0.99 | locus YGL240W, strain doc1, stronger effect = lower value 0.963 | locus YGL248W, strain PDE1, stronger effect = lower value 0.996 | locus YGL253W, strain hxk2, stronger effect = lower value 1.01 | locus YGR078C, strain PAC10, stronger effect = lower value 0.998 | locus YGR135W, strain pre9, stronger effect = lower value 0.983 | locus YGR229C, strain SMI1, stronger effect = lower value 0.993 | locus YGR252W, strain gcn5, stronger effect = lower value 1.01 | locus YHR013C, strain ard1, stronger effect = lower value 1 | locus YHR027C, strain rpn1, stronger effect = lower value 0.991 | locus YHR030C, strain SLT2, stronger effect = lower value 0.987 and 1.02 | locus YHR079C, strain IRE1 (second series), stronger effect = lower value 0.977 | locus YHR079C, strain IRE1, stronger effect = lower value 1.02 | locus YHR094C, strain hxt1, stronger effect = lower value 0.975 | locus YHR129C, strain ARP1, stronger effect = lower value 1 | locus YHR142W, strain chs7, stronger effect = lower value 0.999 | locus YHR200W, strain rpn10, stronger effect = lower value 0.974 | locus YIL066C, strain RNR3, stronger effect = lower value 0.989 | locus YIL073C, strain SPO22, stronger effect = lower value 0.957 | locus YIL125W, strain kgd1, stronger effect = lower value 0.967 | locus YIR030C, strain dcg1, stronger effect = lower value 0.985 | locus YJL092W, strain hpr5, stronger effect = lower value 0.969 | locus YJL095W, strain BCK1 (second series), stronger effect = lower value 0.986 | locus YJL095W, strain BCK1, stronger effect = lower value 1 and 1.03 | locus YJL115W, strain asf1, stronger effect = lower value 0.987 | locus YJL129C, strain trk1, stronger effect = lower value 0.973 | locus YJL134W, strain LCB3, stronger effect = lower value 0.994 | locus YJL154C, strain vps35, stronger effect = lower value 0.991 | locus YJL164C, strain tpk1, stronger effect = lower value 1.01 | locus YJL166W, strain qcr8, stronger effect = lower value 0.952 | locus YJL168C, strain set2, stronger effect = lower value 0.974 | locus YJL187C, strain SWE1 (second series), stronger effect = lower value 0.989 | locus YJL187C, strain SWE1, stronger effect = lower value 0.996
